Reference: PubChem BioAssay (NCATS)
Results filed as inconclusive are left out. For part of these data: Entries with a potency or affinity are not part of this list. Active and inactive are the calls of the source. Unless noted, how the calls were made is not given here.

Tests used:
[1] = Ebola virus entry assay, green fluorescence channel
[2] = Ebola virus entry assay, blue channel fluorescence
[3] = Ebola virus entry assay, reporter ratio channel; Channel type: primary
[4] = Ebola virus entry assay, blue channel (ratio component)
[5] = qHTS assay for measurement of the activity of small molecule inhibitors on Zika virus induced Caspase-3 activity in human iPSC derived neural progenitor cells (hNPCs) (AID 1224857; active means well fitted inhibition curve with a large enough effect; further: % of control where 0% means no effect; nearly all actives have a fitted effect of over 65% in size); settings: hNPCs ZIKV-induced caspase-3/7, Caspase-Glo luminescence, 6 h; series mostly up to 45.7 µM
Summary of the method: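 Pretreat hNPCs with compound 1 h; infect ZIKV 2 FFU/cell; 6 h 37 C, 5% CO2; Caspase-Glo 3/7, 30 min RT; luminescence; normalize to no-virus and virus-only wells.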

[6] = qHTS assay for measurement of the activity of small molecule inhibitors on Zika virus induced Caspase-3 activity in human astrocytoma cells (AID 1224859; active means well fitted inhibition curve with a large enough effect;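 further: plate controls were ZIKV-infected untreated cells for no effect and uninfected cells for full effect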); settings: SNB-19 ZIKV-induced caspase-3/7, luminescence, 6 h; series mostly up to 45.7 µM
Summary of the method: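 Human SNB-19 astrocytoma cells in RPMI 1640 with 10% FBS receive compound one hour ahead of Zika virus at 2 FFU/cell. After 6 h infection, caspase-3/7 activity is detected by Caspase-Glo luminescence.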

[7] = Ebola virus entry assay, green channel fluorescence
[8] = Immunotoxin (HA22) sensitization/mitigation study. Vehicle arm (PBS) (AID 1159510); settings: cancer cells viability with PBS vehicle (HA22 study); series mostly up to 46.1 µM; further: potency means the concentration at half of the fitted maximal effect
[9] = Immunotoxin (SS1P) sensitization/mitigation study. Vehicle arm (DMEM) (AID 1159513); settings: cell viability with vehicle (DMEM); series mostly up to 46.1 µM
[10] = Ebola virus entry assay, ratio channel
[11] = qHTS profiling of the MIPE4 collection as inhibitors of Plasmodium falciparum (3D7) proliferation (AID 743344);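 further: scaled between DMSO vehicle wells and 0.29 µM artemisinin as full inhibition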; settings: P. falciparum 3D7 in erythrocytes, SYBR Green DNA fluorescence, 72 h; at 28.5 µM (top of the series)
Summary of the method: (§1)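 Parasite DNA was quantified by SYBR Green I fluorescence (ex 485, em 535 nm) after overnight lysis in saponin/Triton buffer at room temperature. Cultures at 0.3% parasitemia and 2.5% hematocrit were first exposed to compound for 72 h at 37 C; signals were normalised to artemisinin (0.29 uM) and vehicle wells.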

[12] = qHTS profiling of the MIPE4 collection as inhibitors of Plasmodium falciparum (DD2) proliferation (AID 743345); settings: P. falciparum Dd2 in erythrocytes, SYBR Green DNA, 72 h; at 28.5 µM (top of the series)
Summary of the method: as §1

[13] = qHTS profiling of the MIPE4 collection as inhibitors of Plasmodium falciparum (DD2) proliferation (Rep 2) (AID 743346); settings: P. falciparum Dd2 in erythrocytes, SYBR Green DNA, 72 h; at 28.5 µM (top of the series)
Summary of the method: as §1

[14] = qHTS profiling of the MIPE4 collection as inhibitors of Plasmodium falciparum (HB3) proliferation (AID 743347);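 further: plate controls were DMSO vehicle wells for no effect and artemisinin wells for full effect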; settings: P. falciparum HB3 in erythrocytes, SYBR Green DNA, 72 h; at 28.5 µM (top of the series)
Summary of the method: as §1

[15] = High-throughput drug toxicity screening in the BPDCN cell line Gen2.2 (AID 1224824); settings: Gen2.2 BPDCN cells; at 45.8 µM (top of the series);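 further: cells exposed to compounds for 48 h before reading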
Summary of the method: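 Readout is ATP luminescence from Gen2.2 cells after two days of drug exposure in serum-containing medium at 37 °C. Values express percent activity, with vehicle defining full signal and 9.2 uM bortezomib defining zero.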

[16] = High-throughput drug toxicity screening in the BPDCN cell line Cal-1 (AID 1224825); settings: Cal-1 BPDCN cell viability, qHTS; at 45.8 µM (top of the series)
Summary of the method: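 CellTiter-Glo luminescence after 48 h compound exposure; percent activity scaled with DMSO as 100% and bortezomib (9.2 uM final) as 0%. Cal-1 cells seeded at 500/well in RPMI, 10% FBS, no phenol red.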

[17] = qHTS Screen of the MIPE 4.0 Collection Against Ewings Sarcoma (TC71) (AID 1259253; active means well fitted inhibition curve with a large enough effect;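 further: 100% = DMSO-treated cells and 0% = medium-only wells without cells; nearly all actives have a fitted effect of over 40% in size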); settings: TC71 Ewing sarcoma viability, CellTiter-Glo, 48 h; series mostly up to 45.8 µM
Summary of the method: (§2)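 Dose series incubated 48 h with cells in RPMI plus 5% FBS, glutamine and penicillin/streptomycin; cell viability then quantified via CellTiter-Glo.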

[18] = qHTS Screen of the MIPE 4.0 Collection Against Ewings Sarcoma (EW8) (AID 1259255; active means well fitted inhibition curve with a large enough effect;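 further: 100% = DMSO-treated cells and 0% = medium-only wells without cells; nearly all actives have a fitted effect of over 35% in size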); settings: EW8 Ewing sarcoma viability, CellTiter-Glo, 48 h; series mostly up to 45.8 µM
Summary of the method: as §2
Wherever efficacy is given: 0% is about no effect.

For `ClC1=C(Cl)C2(Cl)C(CBr)CC1(Cl)C2(Cl)Cl` (stereo not given), the efficacy [1] was -23.9% (inactive), the outcome [2] was “inactive” and the outcome [3] was “inactive”. For the same compound, the outcome [4] was “inactive”, the Potency [5] was “inactive” and the outcome [6] was “inactive”.
For `C[C@]12CCC(=O)C=C1CC[C@@H]1[C@@H]2[C@@H](O)C[C@@]2(C)[C@H]1CC[C@]2(O)C(=O)CO`, the efficacy [1] was 14.5% (inactive), the outcome [2] was “inactive” and the outcome [7] was “inactive”. For the same compound, the outcome [3] was “inactive”, the outcome [4] was “inactive” and the Potency [8] was 0.296 µM (active). For the same compound, the outcome [9] was “inactive”.
In the case of `C[N+]1(CCC(C(N)=O)(c2ccccc2)c2ccccc2)CCCCC1`, the efficacy [1] is reported as 21.3% (inactive), the outcome [2] is reported as “inactive” and the outcome [7] is reported as “inactive”. For the same compound, the outcome [3] was “inactive”, the outcome [4] was “inactive” and the Potency [5] was “inactive”. The outcome [6] was “inactive”.
In the case of `NC(=O)OCCCc1ccccc1`, the efficacy [1] is reported as 24.7% (inactive), the outcome [2] is reported as “inactive” and the outcome [7] is reported as “inactive”. The outcome [3] was “inactive”, the outcome [4] was “inactive” and the Potency [5] was “inactive”. For the same compound, the outcome [6] was “inactive”.
In the case of `Clc1ccc(CO/N=C(\Cn2ccnc2)c2ccc(Cl)cc2Cl)c(Cl)c1`, the efficacy [1] is reported as -155% (inactive), the AC50 [2] is reported as 28.2 µM (active) and the outcome [10] is reported as “inactive”. For the same compound, the AC50 [3] was 31.6 µM (active), the Potency [5] was “inactive” and the outcome [6] was “inactive”.
With `CCOC(=O)NC(O)C(Cl)(Cl)Cl` (stereo not given) the efficacy [1] was 20.9% (inactive), the outcome [2] was “inactive” and the outcome [7] was “inactive”. For the same compound, the outcome [3] was “inactive”, the outcome [4] was “inactive” and the Potency [5] was “inactive”. For the same compound, the outcome [6] was “inactive”.
In the case of `CCCCCCCCC(=O)NCc1ccc(O)c(OC)c1`, the efficacy [1] is reported as -29.4% (inactive), the outcome [2] is reported as “inactive” and the outcome [7] is reported as “inactive”. For the same compound, the outcome [3] was “inactive”, the outcome [4] was “inactive” and the Potency [5] was “inactive”. The outcome [6] was “inactive”.
With `C=CCc1cc(OC)c(O)c(C(=O)NCCO)c1` the parasite growth, % of DMSO control [11] was 114%, the parasite growth remaining, % of DMSO control (lower = more inhibition) [12] was 40.8% and the parasite growth, % of control (lower = inhibition) [13] was 125%. For the same compound, the growth, % of control [14] was 100%, the efficacy [1] was -21.5% (inactive) and the AC50 [2] was 12.6 µM (active). The AC50 [10] was 22.4 µM (active) and the AC50 [3] was 22.4 µM (active).
With `C[C@@H]1CN(C2CCC(C#N)(c3ccc(F)cc3)CC2)CC[C@]1(C(=O)O)c1ccccc1` (stereo not given in full) the efficacy [1] was 31.9% (inactive), the outcome [2] was “inactive” and the outcome [7] was “inactive”. For the same compound, the outcome [3] was “inactive”, the outcome [4] was “inactive” and the Potency [5] was “inactive”. For the same compound, the outcome [6] was “inactive”.
With `COP(=O)(OC)C(O)C(Cl)(Cl)Cl` (stereo not given) the efficacy [1] was -51.3% (inactive), the outcome [2] was “inactive” and the outcome [3] was “inactive”. For the same compound, the outcome [4] was “inactive”, the Potency [5] was “inactive” and the outcome [6] was “inactive”.
For `COCC(=O)N(c1c(C)cccc1C)C(C)C(=O)OC` (stereo not given), the efficacy [1] was -46.6% (inactive), the outcome [2] was “inactive” and the outcome [7] was “inactive”. For the same compound, the outcome [3] was “inactive”, the outcome [4] was “inactive” and the Potency [5] was “inactive”. The outcome [6] was “inactive”.
For `CCN(CC)C(C)C(=O)c1ccccc1` (stereo not given), the efficacy [1] was 12% (inactive), the outcome [2] was “inactive” and the outcome [7] was “inactive”. The outcome [3] was “inactive”, the outcome [4] was “inactive” and the Potency [5] was “inactive”. The outcome [6] was “inactive”.
For `Cc1ccc(N=CN(C)C=Nc2ccc(C)cc2C)c(C)c1`, the efficacy [1] was -16% (inactive), the outcome [2] was “inactive” and the outcome [7] was “inactive”. The outcome [3] was “inactive”, the outcome [4] was “inactive” and the Potency [5] was “inactive”. The outcome [6] was “inactive”.
With `CCOC(=O)c1cncn1C(C)c1ccccc1` (stereo not given) the efficacy [1] was 19.1% (inactive), the outcome [2] was “inactive” and the outcome [7] was “inactive”. For the same compound, the outcome [3] was “inactive”, the outcome [4] was “inactive” and the Potency [5] was “inactive”. For the same compound, the outcome [6] was “inactive”.
For `O=c1n(Cl)c(=O)n(Cl)c(=O)n1Cl`, the efficacy [1] was -11.8% (inactive), the outcome [2] was “inactive” and the outcome [7] was “inactive”. The outcome [3] was “inactive”, the outcome [4] was “inactive” and the Potency [5] was “inactive”. For the same compound, the outcome [6] was “inactive”.
In the case of `CN(C)[C@@H](CCOc1cccc2ccccc12)c1ccccc1`, the parasite growth, % of control (lower = inhibition) [13] is reported as 31.8%, the efficacy [1] is reported as -116% (inactive) and the AC50 [2] is reported as 7.08 µM (active). For the same compound, the AC50 [10] was 3.16 µM (active) and the AC50 [3] was 3.16 µM (active).
For `Clc1ccc(C(OCCN2CCCCC2)c2ccccc2)cc1` (stereo not given), the efficacy [1] was 53.2% (inactive), the AC50 [2] was 14.1 µM (active) and the AC50 [10] was 14.1 µM (active). The AC50 [3] was 14.1 µM (active), the Potency [5] was “inactive” and the outcome [6] was “inactive”.
With `CN1C(=O)CN=C(c2ccccc2)c2cc([N+](=O)[O-])ccc21` the efficacy [1] was 23.9% (inactive), the outcome [2] was “inactive” and the outcome [7] was “inactive”. The outcome [3] was “inactive”, the outcome [4] was “inactive” and the Potency [5] was “inactive”. The outcome [6] was “inactive”.
`COc1ccc(C(=O)N2CCCC2=O)cc1` gave a parasite growth, % of DMSO control [11] of 90.2%, a parasite growth remaining, % of DMSO control (lower = more inhibition) [12] of 19.7% and a parasite growth, % of control (lower = inhibition) [13] of 128%. The growth, % of control [14] was 103%, the efficacy [1] was -13.7% (inactive) and the outcome [2] was “inactive”. The outcome [7] was “inactive”, the outcome [3] was “inactive” and the outcome [4] was “inactive”. The cell viability, % of control (lower = more cytotoxic) [15] was 46.4%, the viability (% of control) [16] was 41.6% and the Potency [5] was “inactive”. For the same compound, the outcome [6] was “inactive”, the Potency [17] was “inactive” and the Potency [18] was “inactive”.
`COC(=O)C1=CCCN(C)C1` gave a parasite growth, % of DMSO control [11] of 75.8%, a parasite growth remaining, % of DMSO control (lower = more inhibition) [12] of 98.7% and a parasite growth, % of control (lower = inhibition) [13] of 47.2%. For the same compound, the growth, % of control [14] was 93%, the efficacy [1] was 26.3% (inactive) and the outcome [2] was “inactive”. The outcome [7] was “inactive”, the outcome [3] was “inactive” and the outcome [4] was “inactive”. The cell viability, % of control (lower = more cytotoxic) [15] was 166%, the viability (% of control) [16] was 129% and the Potency [5] was “inactive”. The outcome [6] was “inactive” and the Potency [17] was “inactive”.
In the case of `C[C@H](N)[C@H](O)c1ccc(O)c(O)c1`, the efficacy [1] is reported as 56.6% (inactive), the AC50 [2] is reported as 5.62 µM (active) and the AC50 [10] is reported as 4.47 µM (active). For the same compound, the AC50 [3] was 4.47 µM (active) and the outcome [6] was “inactive”.
In the case of `O=C(N[C@H]1N=C(c2ccccc2F)c2cccc3c2N(CC3)C1=O)c1cc2ccccc2[nH]1`, the efficacy [1] is reported as -43.7% (inactive), the AC50 [2] is reported as 17.8 µM (active) and the AC50 [10] is reported as 20 µM (active). The AC50 [3] was 20 µM (active), the Potency [5] was “inactive” and the outcome [6] was “inactive”.
For `OC[C@@H](O)[C@H](O)[C@H](O)[C@@H](O)CO`, the efficacy [1] was -17.3% (inactive), the outcome [2] was “inactive” and the outcome [7] was “inactive”. The outcome [3] was “inactive” and the outcome [4] was “inactive”.
In the case of `NC(=O)c1ncn([C@@H]2O[C@H](CO)[C@@H](O)[C@H]2O)c1N`, the efficacy [1] is reported as -19.4% (inactive), the outcome [2] is reported as “inactive” and the outcome [7] is reported as “inactive”. The outcome [3] was “inactive”, the outcome [4] was “inactive” and the Potency [8] was “inactive”. The outcome [9] was “inactive”.
In the case of `Cc1[nH]c(=O)c(C#N)cc1-c1ccc2nccn2c1`, the efficacy [1] is reported as -27% (inactive), the outcome [2] is reported as “inactive” and the outcome [7] is reported as “inactive”. For the same compound, the outcome [3] was “inactive”, the outcome [4] was “inactive” and the Potency [8] was “inactive”. The outcome [9] was “inactive”.
